Consider one compound from PubChem BioAssay (EPA / NIEHS).

Assay [1] is described as follows: TOX21_p53_BLA_p2_viability: Viability Assessment in the Tox21 HCT-116 p53 Agonism Beta-lactamase Assay, Phase 2 (AID 2283591).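 Further: compound exposure lasted 16 h at 37 °C; actives lower the ATP signal meaning cytotoxicity.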 An outline of the steps:
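HCT-116 p53-bla cells (4000/well) rested 5 h at 37C, then received compounds in DMSO (217-fold dilution) for 16 h at 37C, 5% CO2. After the CCF4 read, CellTiter-Glo was added; ATP luminescence was read after 30 min at room temperature.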

Assay [2] can be described thus: TOX21_p53_BLA_p3_viability: Viability Assessment in the Tox21 HCT-116 p53 Agonism Beta-lactamase Assay, Phase 3 (AID 2283593).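 Further: cells exposed to compound for 16 h before reading.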 An outline of the steps: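 HCT-116 cells (4000/well) rested 5 h at 37C, then got DMSO compounds by pin tool (217-fold dilution) for 16 h at 37C, 5% CO2. After the bla read, CellTiter-Glo was added and luminescence read at 30 min, room temperature.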

Assay [3] has as its target Cellular tumor antigen p53 (Homo sapiens) (UniProt P04637). The assay can be described thus: TOX21_p53_BLA_p3_ratio: Tox21 HCT-116 p53 Agonism Beta-lactamase Assay, Ratio, Phase 3 (AID 2283596). An outline of the steps:
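HCT116 p53-bla cells (4000/well) given compound in DMSO (217-fold dilution) after 5 h, incubated 16 h at 37C. CCF4-AM substrate 2 h at room temperature; 460/530 nm emission ratio, gain fitted against DMSO.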

Assay [4] shares this target. Description: TOX21_p53_BLA_p5_ratio: Tox21 HCT-116 p53 Agonism Beta-lactamase Assay, Ratio, Phase 5 (AID 2283599). An outline of the steps: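 HCT-116 cells carrying a p53-inducible beta-lactamase reporter were seeded at 4000 cells/well and dosed after 5 h with compound in DMSO (217-fold dilution). After 16 h at 37C, CCF4-AM substrate was added for 2 h, and the 460/530 nm emission ratio was scored as gain-of-signal versus DMSO.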

For assay [5] the target is unchanged. The assay can be described thus: TOX21_p53_BLA_p4_ratio: Tox21 HCT-116 p53 Agonism Beta-lactamase Assay, Ratio, Phase 4 (AID 2283601). An outline of the steps:
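HCT116 cells carrying an inducible beta-lactamase reporter were plated at 4000 cells/well, rested 5 h, then exposed to compounds in DMSO (217-fold dilution) for 16 h at 37C. CCF4-AM substrate was loaded 2 h at room temperature; 460/530 nm emission ratio scored gain-of-signal versus DMSO.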

Each structure is given as a SMILES string. Records with an inconclusive call do not appear. The source made the active and inactive calls. How the source made its calls: active means hit-call score of the fitted dose curve at least 0.9, where 1 is the maximum; inconclusive means response in the unintended direction; inactive means score below 0.9.

Sequence of Cellular tumor antigen p53 (Homo sapiens) (P04637 whole entry, looked up): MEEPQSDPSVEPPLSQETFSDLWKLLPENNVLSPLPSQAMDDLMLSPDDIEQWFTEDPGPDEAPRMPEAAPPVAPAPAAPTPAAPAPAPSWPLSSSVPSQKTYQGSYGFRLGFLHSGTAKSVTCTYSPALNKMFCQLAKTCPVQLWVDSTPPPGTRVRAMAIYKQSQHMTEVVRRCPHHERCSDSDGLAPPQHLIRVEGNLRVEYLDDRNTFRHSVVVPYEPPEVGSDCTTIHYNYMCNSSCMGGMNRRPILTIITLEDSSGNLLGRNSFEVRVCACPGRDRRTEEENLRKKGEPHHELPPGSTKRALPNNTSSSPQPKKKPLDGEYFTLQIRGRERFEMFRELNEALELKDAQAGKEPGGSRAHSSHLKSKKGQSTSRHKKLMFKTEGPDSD

Consider `CC(C)C(Nc1ccc(C(F)(F)F)cc1Cl)C(=O)OC(C#N)c1cccc(Oc2ccccc2)c1` (stereo not given), for which the compound was called inactive in assay [1], in assay [2], in assay [4] and in assay [5]. For the same compound, the AC50 (usually the concentration at which the activity in the assay is half-maximal) in assay [3] was 87.3 µM (active).
